The values below come from ChEMBL document CHEMBL3988442, “University of Dundee, Small-Polar-MMV Screening Library” (2021).

What all share (design): scale not given: direction of the effect not stated beside the values
The target in experiment [1] is Protein translocase subunit SecA (Escherichia coli (strain K12)) (UniProt P10408). The experiment is described as follows: Assay to Identify E. coli SecA ATPase Inhibitors. The class given is functional. The note with it: 30 µM.
Experiment [2] concerns the target T1, Ubiquitin-activating enzyme e1, putative (Leishmania donovani (strain BPK282A1)) (UniProt E9BSI1).
T1 sequence (whole entry): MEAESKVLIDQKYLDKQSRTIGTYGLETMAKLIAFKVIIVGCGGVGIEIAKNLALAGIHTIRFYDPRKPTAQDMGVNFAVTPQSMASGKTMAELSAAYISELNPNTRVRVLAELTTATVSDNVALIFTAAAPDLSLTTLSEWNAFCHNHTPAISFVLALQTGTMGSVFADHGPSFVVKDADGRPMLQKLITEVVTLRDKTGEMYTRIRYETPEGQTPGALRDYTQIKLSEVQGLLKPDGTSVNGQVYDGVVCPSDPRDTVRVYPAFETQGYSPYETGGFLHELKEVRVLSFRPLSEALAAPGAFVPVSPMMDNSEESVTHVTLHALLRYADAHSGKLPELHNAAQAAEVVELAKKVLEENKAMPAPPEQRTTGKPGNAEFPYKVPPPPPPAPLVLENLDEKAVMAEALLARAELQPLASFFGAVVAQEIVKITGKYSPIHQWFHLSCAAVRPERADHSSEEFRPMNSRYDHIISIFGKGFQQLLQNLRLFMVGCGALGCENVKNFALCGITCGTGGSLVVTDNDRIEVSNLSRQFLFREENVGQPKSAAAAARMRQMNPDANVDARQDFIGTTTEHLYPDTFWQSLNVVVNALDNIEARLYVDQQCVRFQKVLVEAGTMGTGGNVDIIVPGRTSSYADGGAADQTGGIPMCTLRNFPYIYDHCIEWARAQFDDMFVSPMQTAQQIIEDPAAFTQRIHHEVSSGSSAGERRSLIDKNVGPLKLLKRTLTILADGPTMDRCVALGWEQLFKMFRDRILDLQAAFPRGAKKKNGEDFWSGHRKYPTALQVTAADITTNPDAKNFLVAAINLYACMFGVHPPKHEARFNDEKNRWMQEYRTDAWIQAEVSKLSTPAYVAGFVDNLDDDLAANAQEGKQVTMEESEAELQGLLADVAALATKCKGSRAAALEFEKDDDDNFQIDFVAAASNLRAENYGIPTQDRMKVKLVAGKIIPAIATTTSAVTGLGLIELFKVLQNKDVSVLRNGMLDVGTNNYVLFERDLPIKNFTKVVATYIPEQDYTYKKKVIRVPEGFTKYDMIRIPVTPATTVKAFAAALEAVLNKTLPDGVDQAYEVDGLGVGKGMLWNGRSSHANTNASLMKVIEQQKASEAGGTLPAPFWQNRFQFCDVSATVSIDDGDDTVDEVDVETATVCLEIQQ
The experiment is described as follows: Leishmania donovani Ubiquitin Activating Enzyme (LdE1). The experiment is classed as functional. The note with it: 30 µM.

The target in experiment [3] is AMP-activated protein kinase, AMPK (Homo sapiens) (UniProt P54646+O43741+P54619+Q9UGJ0+Q9Y478+Q13131+Q9UGI9). The experiment is described as follows: AMP-dependent Kinase enzyme assay. An in vitro enzyme assay that detects ADP turnover that is directly proportional to AMPK activity. This uses naive AMPK that is activated during the assay with MK-8722. The following applies: 30 µM. The class given is functional.

The target in experiment [4] is Sialic acid-binding Ig-like lectin 9 (Homo sapiens) (UniProt Q9Y336). The experiment is described as follows: Hs-Siglec9 ALPHAscreen SOP 20170721. The following applies: 10 µM. For orientation: In Alpha technology, singlet oxygen from a donor bead excites a nearby acceptor bead.
The subject of experiment [5] is Trypanosoma cruzi. The experiment is described as follows: Trypanosoma cruzi phosphomannomutase and mannose-1-phosphate guanylyltransferase assay. The experiment is classed as functional. The following applies: 10 µM.
The target of experiment [6] is T2, Arginase-2, mitochondrial (Homo sapiens) (UniProt P78540).
T2 sequence (whole entry): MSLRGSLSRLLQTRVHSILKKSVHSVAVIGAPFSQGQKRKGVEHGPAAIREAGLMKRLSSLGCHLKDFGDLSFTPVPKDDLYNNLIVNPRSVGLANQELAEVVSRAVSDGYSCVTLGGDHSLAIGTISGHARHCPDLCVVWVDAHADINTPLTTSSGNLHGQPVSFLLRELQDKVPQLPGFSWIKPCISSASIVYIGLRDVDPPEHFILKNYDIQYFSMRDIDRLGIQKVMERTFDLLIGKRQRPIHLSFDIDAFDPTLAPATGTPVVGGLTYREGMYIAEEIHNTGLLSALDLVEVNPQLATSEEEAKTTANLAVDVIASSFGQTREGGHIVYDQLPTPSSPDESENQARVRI
The experiment is described as follows: in vitro enzyme assay to detect the production of urea directly proportional to the activity of Arginase II. Also: in the data most compounds retested in dose-response had high values. The class given is functional. The following applies: 33.3 µM.

In experiment [7] the target is T3, Proteasome subunit beta (Trypanosoma cruzi) (UniProt O96673).
T3 sequence (whole entry): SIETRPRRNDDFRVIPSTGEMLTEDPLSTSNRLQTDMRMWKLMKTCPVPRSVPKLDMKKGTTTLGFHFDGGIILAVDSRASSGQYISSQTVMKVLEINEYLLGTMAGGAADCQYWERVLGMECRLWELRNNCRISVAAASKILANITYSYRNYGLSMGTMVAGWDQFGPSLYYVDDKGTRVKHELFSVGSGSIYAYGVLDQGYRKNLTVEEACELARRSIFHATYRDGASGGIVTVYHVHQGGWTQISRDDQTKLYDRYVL
The experiment is described as follows: Trypanosoma cruzi proteasome chymotrypsin-like activity (TcProtChymo) assay. Also: in the data most compounds retested in dose-response had high values. The experiment is classed as functional. The following applies: 9.37 µM.

For experiment [8], the species on record is Homo sapiens. The experiment is described as follows: To identify inhibition of the IFN signalling (Jak-Stat) pathway via expression of an eGFP reporter gene under the control of an IFN-stimulated response element (ISRE) containing MxA promoter. The experiment is classed as functional. The note with it: 30 µM. Background: Reporter assays use an easily measured gene product as a stand-in for the process of interest.

The target in experiment [9] is T4, Tyrosyl-tRNA synthetase, putative (Trypanosoma cruzi (strain CL Brener)) (UniProt Q4DSP6).
T4 sequence (whole entry): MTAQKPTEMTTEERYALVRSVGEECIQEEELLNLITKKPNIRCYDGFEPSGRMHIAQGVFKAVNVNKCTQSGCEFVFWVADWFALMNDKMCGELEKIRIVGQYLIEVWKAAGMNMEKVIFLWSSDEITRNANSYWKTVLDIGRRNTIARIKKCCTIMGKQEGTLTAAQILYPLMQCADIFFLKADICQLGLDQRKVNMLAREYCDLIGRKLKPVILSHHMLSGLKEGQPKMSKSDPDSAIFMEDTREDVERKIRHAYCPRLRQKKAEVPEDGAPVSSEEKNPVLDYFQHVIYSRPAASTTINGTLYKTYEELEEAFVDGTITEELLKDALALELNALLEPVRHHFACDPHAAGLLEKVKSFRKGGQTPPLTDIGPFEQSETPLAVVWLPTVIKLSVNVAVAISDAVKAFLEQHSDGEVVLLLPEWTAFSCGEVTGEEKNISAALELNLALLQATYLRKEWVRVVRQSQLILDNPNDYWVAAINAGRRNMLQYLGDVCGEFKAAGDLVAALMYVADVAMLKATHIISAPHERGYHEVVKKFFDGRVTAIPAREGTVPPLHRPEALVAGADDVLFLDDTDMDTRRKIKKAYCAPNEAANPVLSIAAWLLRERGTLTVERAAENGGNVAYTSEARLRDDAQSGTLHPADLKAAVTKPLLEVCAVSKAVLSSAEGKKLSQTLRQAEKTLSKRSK
The experiment is described as follows: Trypanosoma cruzi tyrosyl tRNA synthetase (TcYRS) _High Tyrosine SOP. Also: in the data most compounds retested in dose-response had high values. The class given is functional. The following applies: 30 µM.

In experiment [10] the target is T4, Tyrosyl-tRNA synthetase, putative (Trypanosoma cruzi (strain CL Brener)). The experiment is described as follows: Trypanosoma cruzi tyrosyl tRNA synthetase (TcYRS) SOP. The experiment is classed as functional. The note with it: 30 µM.
The target in experiment [11] is Chromo domain-containing protein 1 (Saccharomyces cerevisiae (strain ATCC 204508 / S288c) (Baker's yeast)) (UniProt P32657). The experiment is described as follows: ScCHD-1 Enzyme Inhibition Assay. Also: in the data most compounds retested in dose-response had high values. The note with it: 30 µM. The class given is functional.

For some of these results: Entries with a potency or affinity are not part of this list.

Sequence of Chromo domain-containing protein 1 (Saccharomyces cerevisiae (strain ATCC 204508 / S288c) (Baker's yeast)) (P32657 whole entry, the tested form may be a part): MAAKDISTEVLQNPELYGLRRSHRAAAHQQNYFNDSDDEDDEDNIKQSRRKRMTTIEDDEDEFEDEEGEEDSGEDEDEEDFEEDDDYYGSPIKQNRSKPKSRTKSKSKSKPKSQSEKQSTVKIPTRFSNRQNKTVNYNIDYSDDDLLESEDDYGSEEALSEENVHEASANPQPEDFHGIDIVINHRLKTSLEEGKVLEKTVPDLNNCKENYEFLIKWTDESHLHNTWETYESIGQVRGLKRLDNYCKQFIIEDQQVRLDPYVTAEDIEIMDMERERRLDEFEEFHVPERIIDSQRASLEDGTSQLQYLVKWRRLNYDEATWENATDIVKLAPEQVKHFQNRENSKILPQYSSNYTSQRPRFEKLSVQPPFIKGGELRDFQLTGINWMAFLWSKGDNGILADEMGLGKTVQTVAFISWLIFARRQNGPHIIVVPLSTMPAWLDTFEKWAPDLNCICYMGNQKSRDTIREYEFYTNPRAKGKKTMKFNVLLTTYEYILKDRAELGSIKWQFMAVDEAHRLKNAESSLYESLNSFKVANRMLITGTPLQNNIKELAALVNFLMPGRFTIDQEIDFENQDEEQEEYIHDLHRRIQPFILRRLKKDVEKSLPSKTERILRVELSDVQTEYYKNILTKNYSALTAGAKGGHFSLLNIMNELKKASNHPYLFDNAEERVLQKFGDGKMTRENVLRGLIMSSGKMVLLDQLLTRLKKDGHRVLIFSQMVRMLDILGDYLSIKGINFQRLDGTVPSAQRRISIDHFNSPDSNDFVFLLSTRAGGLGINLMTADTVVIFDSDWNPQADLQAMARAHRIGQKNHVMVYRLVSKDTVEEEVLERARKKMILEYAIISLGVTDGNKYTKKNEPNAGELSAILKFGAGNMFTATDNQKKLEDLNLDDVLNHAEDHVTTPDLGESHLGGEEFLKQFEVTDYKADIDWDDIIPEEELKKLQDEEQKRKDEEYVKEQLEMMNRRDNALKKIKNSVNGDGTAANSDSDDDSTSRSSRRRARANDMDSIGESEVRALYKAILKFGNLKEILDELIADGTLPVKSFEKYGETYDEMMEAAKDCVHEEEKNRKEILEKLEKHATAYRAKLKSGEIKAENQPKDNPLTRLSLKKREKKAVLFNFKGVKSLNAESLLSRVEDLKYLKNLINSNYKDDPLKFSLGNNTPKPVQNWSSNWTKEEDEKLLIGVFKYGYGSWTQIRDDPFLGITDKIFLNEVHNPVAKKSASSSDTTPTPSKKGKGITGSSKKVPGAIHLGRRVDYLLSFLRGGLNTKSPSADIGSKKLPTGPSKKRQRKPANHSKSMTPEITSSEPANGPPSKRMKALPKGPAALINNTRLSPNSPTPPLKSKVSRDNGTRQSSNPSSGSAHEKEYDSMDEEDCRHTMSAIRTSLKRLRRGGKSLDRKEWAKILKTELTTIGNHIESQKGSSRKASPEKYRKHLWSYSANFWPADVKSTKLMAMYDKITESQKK
Sequence of Sialic acid-binding Ig-like lectin 9 (Homo sapiens) (Q9Y336 whole entry): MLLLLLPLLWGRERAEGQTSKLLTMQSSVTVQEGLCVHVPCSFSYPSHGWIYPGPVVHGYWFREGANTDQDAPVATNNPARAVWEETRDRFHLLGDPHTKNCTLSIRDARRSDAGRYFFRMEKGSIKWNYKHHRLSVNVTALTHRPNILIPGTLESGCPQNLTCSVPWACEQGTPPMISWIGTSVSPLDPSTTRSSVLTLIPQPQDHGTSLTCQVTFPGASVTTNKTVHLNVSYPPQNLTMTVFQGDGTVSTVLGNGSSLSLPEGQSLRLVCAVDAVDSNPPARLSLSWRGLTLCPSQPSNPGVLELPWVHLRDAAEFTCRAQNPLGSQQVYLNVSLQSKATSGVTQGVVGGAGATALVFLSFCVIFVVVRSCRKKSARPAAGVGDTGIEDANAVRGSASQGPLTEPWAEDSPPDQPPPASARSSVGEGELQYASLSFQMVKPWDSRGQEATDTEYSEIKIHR
Sequence of Protein translocase subunit SecA (Escherichia coli (strain K12)) (P10408 whole entry): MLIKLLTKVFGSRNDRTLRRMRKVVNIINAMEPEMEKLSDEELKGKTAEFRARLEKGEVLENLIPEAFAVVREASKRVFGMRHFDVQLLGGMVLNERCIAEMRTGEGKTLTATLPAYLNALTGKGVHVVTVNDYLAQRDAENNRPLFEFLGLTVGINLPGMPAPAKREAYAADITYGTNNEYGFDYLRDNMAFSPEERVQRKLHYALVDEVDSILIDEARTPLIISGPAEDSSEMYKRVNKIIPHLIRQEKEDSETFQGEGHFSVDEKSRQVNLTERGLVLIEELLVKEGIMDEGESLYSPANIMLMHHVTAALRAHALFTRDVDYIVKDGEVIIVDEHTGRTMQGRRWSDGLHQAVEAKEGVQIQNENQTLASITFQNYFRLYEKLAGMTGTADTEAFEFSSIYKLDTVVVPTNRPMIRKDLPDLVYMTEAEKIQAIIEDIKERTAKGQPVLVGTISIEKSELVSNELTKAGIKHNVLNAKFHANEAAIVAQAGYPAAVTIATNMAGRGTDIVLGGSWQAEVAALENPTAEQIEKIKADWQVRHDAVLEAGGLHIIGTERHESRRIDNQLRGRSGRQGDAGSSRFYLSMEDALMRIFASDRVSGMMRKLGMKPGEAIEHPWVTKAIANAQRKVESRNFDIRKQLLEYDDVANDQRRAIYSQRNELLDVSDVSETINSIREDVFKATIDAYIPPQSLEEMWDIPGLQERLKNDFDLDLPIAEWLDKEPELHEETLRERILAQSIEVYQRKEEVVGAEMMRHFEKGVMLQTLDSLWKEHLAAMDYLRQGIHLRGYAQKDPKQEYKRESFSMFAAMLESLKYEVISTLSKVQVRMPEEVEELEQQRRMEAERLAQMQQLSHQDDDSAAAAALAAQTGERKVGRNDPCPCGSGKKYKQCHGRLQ

As for `Cc1ccc(N2CC3(COCCN(Cc4cccnc4)C3)OCC2=O)s1` (stereo unspecified), the Percent Effect is -6.13% in experiment [1]; 2.6% in experiment [2]; 20.6% in experiment [3]; -4.32% in experiment [4]; -2.27% in experiment [5]; 0.645% in experiment [6]. The Percent Effect is 4.18% in [7]; 21.4% in experiment [8]; -2.12% in experiment [9]; -3.85% in experiment [10]; -1.59% in experiment [11].
For the compound `Cc1nnc(CN2CCN(CC(O)c3cccc(F)c3)CC2)n1C` (stereo unspecified), the Percent Effect in experiment [1] is -3.94%; in [2], 15.6%; in experiment [3], -3.28%; in experiment [4] it was 3.58%; in [5], 2.64%; in experiment [6], 0.632%. In addition, the Percent Effect in experiment [7] is 8.33%; in [8], 14%; in [9], 3.81%; in experiment [10], 11.8%; in experiment [11], -20.7%.
In the case of `CC(C)n1ncc2c1NC(=O)CC21C(=O)Nc2c(Cl)cccc21` (stereo unspecified), the Percent Effect is -1.42% in [1]; -1.33% in [2]; 3.7% in [3]; 7% in [4]; -0.393% in [5]; -6.87% in experiment [6]. Moreover, the Percent Effect in experiment [7] was 0.185%; in experiment [8] it was 34%; in experiment [9], 1.06%; in experiment [10], 2.56%; in [11], -2%.
On to `COc1cccc(CCC(=O)N2CCCCC2Cn2cccn2)c1` (stereo unspecified), for which the Percent Effect in experiment [1] is -4.9%; in [2], 7.79%; in [3], 6.53%; in experiment [4] it was 2.3%; in experiment [5], 1.47%; in [6] it was 1.9%. The Percent Effect in [7] is 3.31%; in experiment [8], 9.7%; in experiment [9] it was 0.952%; in [10], 2.35%; in [11], -13.2%.
Consider `CCOCCNc1nc(C2CCCC2)nc2c1cnn2C`, for which the Percent Effect in [1] is -4.35%; in [2], 2.74%; in [3], 6.03%; in experiment [4], -4.4%; in experiment [5] it was 0.588%; in experiment [6], 2.73%. Besides, the Percent Effect was determined as 1.6% in [7]; 17.1% in experiment [8]; 1.07% in [9]; 5% in [10]; 2.02% in experiment [11].
As to `CCCn1nc2c(cc1=O)CN(Cc1nc(CCOC)no1)CC2`, the Percent Effect was -1.92% in experiment [1]; 0% in experiment [2]; -119% in [3]; -3.46% in [4]; -0.781% in [5]; 0.417% in experiment [6]. For the same compound, the Percent Effect in experiment [7] is 10.6%; in [8] it was -1.9%; in experiment [9], -7.92%; in experiment [10], -6.1%; in experiment [11] it was -7.2%.
For `CC(C)COC(C)C(=O)N1CCN(S(C)(=O)=O)CC1` (stereo unspecified), the Percent Effect in experiment [1] is -3.12%; in experiment [2] it was 8.22%; in experiment [3], -1.38%; in experiment [4], 2.29%; in [5] it was 3.53%; in experiment [6], 1.36%. The Percent Effect in [7] is 8.34%; in experiment [8], -1.94%; in experiment [9] it was 4.3%; in experiment [10], 20%; in [11], -4.42%.
Turning to `CC(C)N1CCC(NCc2cccnc2N(C)C)CC1`, the Percent Effect in experiment [1] was -6.06%; in experiment [2], 5.33%; in experiment [3] it was -3.18%; in experiment [4] it was 0.114%; in experiment [5] it was 0.487%; in [6], 2.6%. Also, the Percent Effect in experiment [7] is 7.15%; in experiment [8] it was 0.898%; in experiment [9], -0.546%; in experiment [10] it was 8.64%; in experiment [11], -4.8%.
Take `Cn1cccc1C(=O)N1CCn2cc(CNC(=O)CC3CC3)nc2C1`: the Percent Effect in experiment [1] is -2.92%; in experiment [2], 13.3%; in experiment [3], 10.1%; in experiment [4] it was -5.14%; in [5], 4.13%; in experiment [6] it was -0.233%. For the same compound, the Percent Effect is 6.61% in experiment [7]; 0.949% in experiment [8]; 8.51% in [9]; 16.7% in experiment [10]; -6.08% in [11].
Consider `O=C(c1ccc(Cl)cc1)N1CCCn2nnc(Cn3cccn3)c2C1`, for which the Percent Effect in experiment [1] was -2.51%; in [2], 16.2%; in experiment [3] it was 3.45%; in experiment [4], 15.3%; in experiment [5], 4.2%; in [6] it was 8.19%. The Percent Effect in experiment [7] is 16.6%; in [8], 8.78%; in experiment [9], 5.38%; in experiment [10], 16.1%; in experiment [11] it was -7.62%.
In the case of `OCCN1CCOC2(CCCN(c3cccc(F)c3)C2)C1` (stereo unspecified), the Percent Effect in [1] was -3.44%; in [2], 13.3%; in experiment [3], 5.94%; in experiment [4], -3.82%; in experiment [5] it was 0.394%; in [6], 0.233%. For the same compound, the Percent Effect in [7] is 8.55%; in experiment [8] it was 3.49%; in experiment [9], 10.6%; in experiment [10], 24.4%; in experiment [11], -6.84%.
